Assay results taken from the supplement of paper PMC8975748.
Where a name gives a salt, the structure may show the parent alone.

Each compound was assayed on Saccharomyces cerevisiae BY4741 SeMeCo community (assay: z-score of subpopulation abundance vs DMSO median, subpopulation auxotrophic for H; higher = larger share of this subpopulation than in DMSO controls). Conditions: 10 µM; 24 h; SM minimal medium; subpopulation (auxotrophy): H.
Description: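 Fluorescent four-plasmid SeMeCo (self-establishing metabolically cooperating S. cerevisiae BY4741 community; plasmids pH-mRuby2, pL-mWasabi, pU-eCFP, pM-TagRFP657) was grown 24 h in minimal SM medium with each Selleck FDA-approved drug at 10 µM in 384-well plates. Cells were fixed and imaged by high-content confocal microscopy. For each auxotrophic subpopulation (and the prototroph), a z-score gives the deviation from the DMSO vehicle-control population median.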

Compound	z-score of subpopulation abundance
CC[C@@H](C(N)=O)N1CCCC1=O [Levetiracetam]	-0.46
CN(C)[C@@H]1C(=O)C(C(N)=O)=C(O)[C@@]2(O)C(=O)C3=C(O)c4c(O)cccc4[C@@](C)(O)[C@H]3[C@H](O)[C@@H]12 [Oxytetracycline Dihydrate]	0.31
CN1c2ccccc2C(NCCCCCCC(=O)O)c2ccc(Cl)cc2S1(=O)=O (stereo not given) [Tianeptine sodium]	-0.28
CN1[C@@H]2CC[C@H]1C[C@@H](OC(=O)C(CO)c1ccccc1)C2 (stereo not given in full) [Atropine sulfate monohydrate]	-0.43
CN(C)[C@@H]1C(=O)C(C(N)=O)=C(O)[C@@]2(O)C(=O)C3=C(O)c4c(O)cccc4[C@@](C)(O)[C@H]3[C@H](O)[C@@H]12 [Oxytetracycline (Terramycin)]	1.45
NC(=O)CN1CCCC1=O [Piracetam]	1.01
C=C[C@H]1CN2CC[C@H]1C[C@H]2[C@H](O)c1ccnc2ccccc12 [Cinchonidine]	-0.15
COc1ccc2[nH]cc(CCN)c2c1 [5-Methoxytryptamine]	-0.85
CC[N+](C)(CC)CCOC(=O)C(O)(c1ccccc1)c1ccccc1 [Methylbenactyzine Bromide]	0.06
CCOC(=O)Nc1ccc(NCc2ccc(F)cc2)cc1N [Retigabine]	1.45
CCOC(=O)Nc1ccc(NCc2ccc(F)cc2)cc1N [Retigabine 2HCl]	1.44
CN1[C@@H]2C[C@@H](OC(=O)[C@H](CO)c3ccccc3)C[C@H]1[C@@H]1O[C@@H]12 [Scopolamine HBr trihydrate]	-0.46
Cc1cc(O)ccc1Cl [Chlorocresol]	-0.85
CCCN1C[C@H](CSC)C[C@@H]2c3cccc4[nH]cc(c34)C[C@H]21 [Pergolide Mesylate]	-0.28
O=C(O[C@H]1C[C@H]2CC[C@@H](C1)[N+]21CCCC1)C(O)(c1ccccc1)c1ccccc1 [Trospium chloride]	-0.71
CN(C)C(=O)Oc1ccc[n+](C)c1 [Pyridostigmine Bromide]	0.16
C#C[C@]1(O)C=C[C@H]2[C@@H]3CCC4=CC(=O)CC[C@@H]4[C@H]3CC[C@@]21CC [Gestodene]	0.25
COc1ccc(C(CN(C)C)C2(O)CCCCC2)cc1 (stereo not given) [Venlafaxine]	-1.33
CN(C)[C@@H]1C(=O)C(C(N)=O)=C(O)[C@@]2(O)C(=O)C3=C(O)c4c(O)cccc4[C@@](C)(O)[C@H]3C[C@@H]12 [Tetracycline HCl]	1.08
C=CN1CCCC1=O.II [Povidone iodine]	1.96

Compound	z-score of subpopulation abundance
CCN(C)C(=O)Oc1cccc([C@H](C)N(C)C)c1 [Rivastigmine]	-0.34
NCC(O)c1ccc(O)cc1 (racemic) [(+,-)-Octopamine HCl]	-1.07
Cn1cc(C2=C(c3cn(C4CCN(Cc5ccccn5)CC4)c4ccccc34)C(=O)NC2=O)c2ccccc21	-2.71
CC(C)=CCOc1c2occc2cc2ccc(=O)oc12 [Imperatorin]	0.08
CC[C@H]1CN2CC[C@]3(C(=O)Nc4ccccc43)[C@@H]2C[C@@H]1/C(=C\OC)C(=O)OC [Rhynchophylline]	-0.08
O=c1[nH]c2ccccc2n1CCCN1CCC(n2c(=O)[nH]c3cc(Cl)ccc32)CC1 [Domperidone]	0.24
CN1[C@@H]2CC[C@H]1C[C@@H](OC(=O)[C@H](CO)c1ccccc1)C2 [Hyoscyamine]	-0.74
C[N+](C)(C)CCCCCCCCCC[N+](C)(C)C [Decamethonium Bromide]	0.07
C[CH2][Hg][S]c1ccccc1C(=O)[O-].[Na+] [Thimerosal]	7.64
N[C@@H]1C[C@H]1c1ccccc1 [Tranylcypromine (2-PCPA) HCl]	-0.67
CCC1=C[C@H]2CN3CCc4c([nH]c5ccccc45)[C@](C(=O)OC)(C2)[C@H]13 [Catharanthine]	-0.99
C[N+]1(C)[C@@H]2C[C@@H](OC(=O)[C@H](CO)c3ccccc3)C[C@H]1[C@@H]1O[C@@H]12 [Methscopolamine]	0.28
Oc1cc(Cl)ccc1Oc1ccc(Cl)cc1Cl [Triclosan]	-1.93
C=CCN1C[C@H](C(=O)N(CCCN(C)C)C(=O)NCC)C[C@@H]2c3cccc4[nH]cc(c34)C[C@H]21 [Cabergoline]	-0.38
CN(C)C(=O)Oc1cccc([N+](C)(C)C)c1 [Neostigmine Bromide]	0.03
COc1ccc2c3c([nH]c2c1)C(C)=NCC3 [Harmaline]	2.23
CN[C@@H]1[C@@H](O)[C@@H](O[C@@H]2[C@@H](O)[C@H](O[C@H]3O[C@H]([C@@H](C)O)[C@@H](O)[C@H](O)[C@H]3N)[C@@H](N)C[C@H]2N)OC[C@]1(C)O [Geneticin (G418 Sulfate)]	-0.21
CC(=O)O[C@H]1C[C@@H]2CC[C@@H]3[C@H](CC[C@@]4(C)[C@H]3C[C@H]([N+]3(C)CCCCC3)[C@@H]4OC(C)=O)[C@@]2(C)C[C@@H]1[N+]1(C)CCCCC1 [Pancuronium dibromide]	-0.63
O=c1cccc2n1C[C@@H]1CNC[C@H]2C1 [Cytisine]	-0.04
N#Cc1nn(-c2c(Cl)cc(C(F)(F)F)cc2Cl)c(N)c1[S+]([O-])C(F)(F)F (stereo not given) [Fipronil]	0.48
